For some of these results: Potency and affinity values are given separately.
Key:
[1] = biological target: Protein translocase subunit SecA (Escherichia coli (strain K12)) (UniProt P10408); test: Assay to Identify E. coli SecA ATPase Inhibitors; assay type: functional; design: scale not given: direction of the effect not stated beside the values; settings: 30 µM
[2] = biological target: T1, Ubiquitin-activating enzyme e1, putative (Leishmania donovani (strain BPK282A1)) (UniProt E9BSI1); test: Leishmania donovani Ubiquitin Activating Enzyme (LdE1); assay type: functional; design: scale not given: direction of the effect not stated beside the values; settings: 30 µM
T1 sequence (whole entry): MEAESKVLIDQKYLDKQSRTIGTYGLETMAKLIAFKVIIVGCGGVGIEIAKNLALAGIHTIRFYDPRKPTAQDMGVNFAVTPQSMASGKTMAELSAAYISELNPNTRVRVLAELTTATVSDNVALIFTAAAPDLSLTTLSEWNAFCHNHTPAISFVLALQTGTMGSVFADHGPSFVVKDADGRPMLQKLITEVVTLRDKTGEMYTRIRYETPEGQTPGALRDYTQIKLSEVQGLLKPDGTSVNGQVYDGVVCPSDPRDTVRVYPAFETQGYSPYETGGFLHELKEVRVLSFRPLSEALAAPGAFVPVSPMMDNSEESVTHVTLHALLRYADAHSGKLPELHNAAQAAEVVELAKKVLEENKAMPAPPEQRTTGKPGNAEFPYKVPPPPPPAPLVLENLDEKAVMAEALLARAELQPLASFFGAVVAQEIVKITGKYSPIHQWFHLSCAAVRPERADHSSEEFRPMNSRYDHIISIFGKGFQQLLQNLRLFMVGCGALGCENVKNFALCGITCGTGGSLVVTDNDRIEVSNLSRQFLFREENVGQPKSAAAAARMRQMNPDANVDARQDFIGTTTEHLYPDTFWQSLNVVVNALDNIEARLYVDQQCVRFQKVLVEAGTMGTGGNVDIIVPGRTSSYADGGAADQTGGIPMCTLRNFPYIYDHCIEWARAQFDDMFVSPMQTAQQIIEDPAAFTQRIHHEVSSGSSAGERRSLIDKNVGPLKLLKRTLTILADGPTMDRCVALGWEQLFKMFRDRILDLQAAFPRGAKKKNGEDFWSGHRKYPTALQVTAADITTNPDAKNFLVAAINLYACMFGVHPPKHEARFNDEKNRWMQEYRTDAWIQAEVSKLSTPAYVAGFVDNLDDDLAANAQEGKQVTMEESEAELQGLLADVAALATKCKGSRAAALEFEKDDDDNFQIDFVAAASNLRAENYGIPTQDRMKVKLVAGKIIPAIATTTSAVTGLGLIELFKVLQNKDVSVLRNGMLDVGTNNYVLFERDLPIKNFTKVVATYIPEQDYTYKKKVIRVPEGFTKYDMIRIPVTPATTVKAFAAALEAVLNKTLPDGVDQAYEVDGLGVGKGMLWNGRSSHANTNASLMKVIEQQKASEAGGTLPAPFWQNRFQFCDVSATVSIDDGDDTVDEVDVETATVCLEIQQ

[3] = biological target: T2, Aspartate--tRNA(Asp/Asn) ligase (Mycobacterium tuberculosis (strain ATCC 25618 / H37Rv)) (UniProt P9WFW3); test: Assay for Asp RNA synthetase-1 from Mycobacterium tuberculosis; assay type: functional; design: scale not given: direction of the effect not stated beside the values; settings: 30 µM; also: in the data most compounds retested in dose-response had high values
T2 sequence (whole entry): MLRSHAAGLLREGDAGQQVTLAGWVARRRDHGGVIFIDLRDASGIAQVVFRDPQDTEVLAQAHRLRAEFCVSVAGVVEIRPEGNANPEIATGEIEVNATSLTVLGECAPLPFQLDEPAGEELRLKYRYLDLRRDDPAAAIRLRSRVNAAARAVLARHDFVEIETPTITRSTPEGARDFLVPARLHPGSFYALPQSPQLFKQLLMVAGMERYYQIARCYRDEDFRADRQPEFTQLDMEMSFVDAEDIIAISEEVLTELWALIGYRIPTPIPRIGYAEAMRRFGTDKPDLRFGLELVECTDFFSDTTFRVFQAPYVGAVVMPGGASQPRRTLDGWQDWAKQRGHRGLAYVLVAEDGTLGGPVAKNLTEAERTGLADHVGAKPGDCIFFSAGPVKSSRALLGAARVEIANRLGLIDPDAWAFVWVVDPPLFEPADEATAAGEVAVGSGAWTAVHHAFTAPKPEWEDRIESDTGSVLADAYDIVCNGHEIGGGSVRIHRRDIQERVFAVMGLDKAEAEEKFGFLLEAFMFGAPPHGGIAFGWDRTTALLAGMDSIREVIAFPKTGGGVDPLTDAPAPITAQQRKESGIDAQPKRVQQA

[4] = biological target: AMP-activated protein kinase, AMPK (Homo sapiens) (UniProt P54646+O43741+P54619+Q9UGJ0+Q9Y478+Q13131+Q9UGI9); test: AMP-dependent Kinase enzyme assay. An in vitro enzyme assay that detects ADP turnover that is directly proportional to AMPK activity. This uses naive AMPK that is activated during the assay with MK-8722; assay type: functional; design: scale not given: direction of the effect not stated beside the values; settings: 30 µM
[5] = biological target: Sialic acid-binding Ig-like lectin 9 (Homo sapiens) (UniProt Q9Y336); test: Hs-Siglec9 ALPHAscreen SOP 20170721; design: scale not given: direction of the effect not stated beside the values; settings: 10 µM
Sialic acid-binding Ig-like lectin 9 (Homo sapiens), sequence (Q9Y336 whole entry): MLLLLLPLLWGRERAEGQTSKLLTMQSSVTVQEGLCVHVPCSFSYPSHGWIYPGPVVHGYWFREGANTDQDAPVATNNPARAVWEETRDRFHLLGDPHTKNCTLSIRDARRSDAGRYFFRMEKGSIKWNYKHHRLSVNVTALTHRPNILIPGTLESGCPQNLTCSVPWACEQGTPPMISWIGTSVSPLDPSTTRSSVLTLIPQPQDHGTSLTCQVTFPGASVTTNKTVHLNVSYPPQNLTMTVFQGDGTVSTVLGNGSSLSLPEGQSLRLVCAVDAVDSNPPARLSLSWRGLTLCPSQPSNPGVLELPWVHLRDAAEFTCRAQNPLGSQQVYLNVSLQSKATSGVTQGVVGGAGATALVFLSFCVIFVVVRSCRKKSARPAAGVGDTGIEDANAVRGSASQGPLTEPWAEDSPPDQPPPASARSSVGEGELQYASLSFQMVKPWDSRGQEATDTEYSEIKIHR

[6] = system: Trypanosoma cruzi; test: Trypanosoma cruzi phosphomannomutase and mannose-1-phosphate guanylyltransferase assay; assay type: functional; design: scale not given: direction of the effect not stated beside the values; settings: 10 µM
[7] = biological target: T3, Arginase-2, mitochondrial (Homo sapiens) (UniProt P78540); test: in vitro enzyme assay to detect the production of urea directly proportional to the activity of Arginase II; assay type: functional; design: scale not given: in the data most compounds retested in dose-response had high values; settings: 33.3 µM
T3 sequence (whole entry): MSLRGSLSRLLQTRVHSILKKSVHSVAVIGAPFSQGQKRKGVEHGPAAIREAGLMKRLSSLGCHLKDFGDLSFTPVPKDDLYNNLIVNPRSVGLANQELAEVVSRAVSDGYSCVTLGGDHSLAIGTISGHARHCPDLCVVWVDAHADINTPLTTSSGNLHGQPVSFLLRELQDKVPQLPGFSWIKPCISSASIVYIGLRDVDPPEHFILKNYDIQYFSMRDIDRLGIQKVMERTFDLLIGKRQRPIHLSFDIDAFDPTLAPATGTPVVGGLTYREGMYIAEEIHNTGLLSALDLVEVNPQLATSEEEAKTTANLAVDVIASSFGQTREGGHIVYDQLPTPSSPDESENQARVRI

[8] = biological target: T4, Proteasome subunit beta (Trypanosoma cruzi) (UniProt O96673); test: Trypanosoma cruzi proteasome chymotrypsin-like activity (TcProtChymo) assay.; assay type: functional; design: scale not given: in the data most compounds retested in dose-response had high values; settings: 9.37 µM
T4 sequence (whole entry): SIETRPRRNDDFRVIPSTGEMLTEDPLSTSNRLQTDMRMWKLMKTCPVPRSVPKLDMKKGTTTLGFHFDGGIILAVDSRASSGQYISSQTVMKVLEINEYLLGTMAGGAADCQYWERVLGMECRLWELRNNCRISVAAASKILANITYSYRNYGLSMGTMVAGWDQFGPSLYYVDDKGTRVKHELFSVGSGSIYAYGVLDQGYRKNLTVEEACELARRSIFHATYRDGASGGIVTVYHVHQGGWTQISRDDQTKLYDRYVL

[9] = organism: Homo sapiens; test: To identify inhibition of the IFN signalling (Jak-Stat) pathway via expression of an eGFP reporter gene under the control of an IFN-stimulated response element (ISRE) containing MxA promoter.; assay type: functional; design: scale not given: direction of the effect not stated beside the values; settings: 30 µM
[10] = biological target: Shiga toxin 2 (Escherichia coli O157:H7) (UniProt P09385+P09386); test: E. coli 0.157:H7 Shiga Toxin SOP - stx2 screening assay; assay type: functional; design: scale not given: direction of the effect not stated beside the values; settings: 30 µM
[11] = biological target: T5, Tyrosyl-tRNA synthetase, putative (Trypanosoma cruzi (strain CL Brener)) (UniProt Q4DSP6); test: Trypanosoma cruzi tyrosyl tRNA synthetase (TcYRS) _High Tyrosine SOP; assay type: functional; design: scale not given: in the data most compounds retested in dose-response had high values; settings: 30 µM
T5 sequence (whole entry): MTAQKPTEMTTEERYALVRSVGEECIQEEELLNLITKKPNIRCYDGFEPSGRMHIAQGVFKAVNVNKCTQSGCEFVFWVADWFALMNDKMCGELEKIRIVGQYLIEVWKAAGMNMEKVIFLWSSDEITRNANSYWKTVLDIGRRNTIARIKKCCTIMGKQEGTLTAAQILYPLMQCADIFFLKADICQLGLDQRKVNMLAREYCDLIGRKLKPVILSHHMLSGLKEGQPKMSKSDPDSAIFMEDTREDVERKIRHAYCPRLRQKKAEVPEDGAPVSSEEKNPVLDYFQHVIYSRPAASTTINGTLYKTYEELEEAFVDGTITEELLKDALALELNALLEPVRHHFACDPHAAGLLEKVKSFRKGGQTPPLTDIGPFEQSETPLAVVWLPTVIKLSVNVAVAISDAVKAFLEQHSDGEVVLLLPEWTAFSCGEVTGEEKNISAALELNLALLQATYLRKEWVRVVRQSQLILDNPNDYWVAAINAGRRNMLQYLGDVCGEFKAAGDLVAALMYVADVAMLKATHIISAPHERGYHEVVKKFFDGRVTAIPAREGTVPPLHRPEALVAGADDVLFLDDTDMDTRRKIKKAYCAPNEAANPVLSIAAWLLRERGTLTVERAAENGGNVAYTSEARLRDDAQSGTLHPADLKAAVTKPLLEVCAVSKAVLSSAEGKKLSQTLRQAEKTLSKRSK

[12] = biological target: T5, Tyrosyl-tRNA synthetase, putative (Trypanosoma cruzi (strain CL Brener)); test: Trypanosoma cruzi tyrosyl tRNA synthetase (TcYRS) SOP; assay type: functional; design: scale not given: direction of the effect not stated beside the values; settings: 30 µM
[13] = biological target: Chromo domain-containing protein 1 (Saccharomyces cerevisiae (strain ATCC 204508 / S288c) (Baker's yeast)) (UniProt P32657); test: ScCHD-1 Enzyme Inhibition Assay; assay type: functional; design: scale not given: in the data most compounds retested in dose-response had high values; settings: 30 µM
Chromo domain-containing protein 1 (Saccharomyces cerevisiae (strain ATCC 204508 / S288c) (Baker's yeast)), sequence (P32657 whole entry, the tested form may be a part): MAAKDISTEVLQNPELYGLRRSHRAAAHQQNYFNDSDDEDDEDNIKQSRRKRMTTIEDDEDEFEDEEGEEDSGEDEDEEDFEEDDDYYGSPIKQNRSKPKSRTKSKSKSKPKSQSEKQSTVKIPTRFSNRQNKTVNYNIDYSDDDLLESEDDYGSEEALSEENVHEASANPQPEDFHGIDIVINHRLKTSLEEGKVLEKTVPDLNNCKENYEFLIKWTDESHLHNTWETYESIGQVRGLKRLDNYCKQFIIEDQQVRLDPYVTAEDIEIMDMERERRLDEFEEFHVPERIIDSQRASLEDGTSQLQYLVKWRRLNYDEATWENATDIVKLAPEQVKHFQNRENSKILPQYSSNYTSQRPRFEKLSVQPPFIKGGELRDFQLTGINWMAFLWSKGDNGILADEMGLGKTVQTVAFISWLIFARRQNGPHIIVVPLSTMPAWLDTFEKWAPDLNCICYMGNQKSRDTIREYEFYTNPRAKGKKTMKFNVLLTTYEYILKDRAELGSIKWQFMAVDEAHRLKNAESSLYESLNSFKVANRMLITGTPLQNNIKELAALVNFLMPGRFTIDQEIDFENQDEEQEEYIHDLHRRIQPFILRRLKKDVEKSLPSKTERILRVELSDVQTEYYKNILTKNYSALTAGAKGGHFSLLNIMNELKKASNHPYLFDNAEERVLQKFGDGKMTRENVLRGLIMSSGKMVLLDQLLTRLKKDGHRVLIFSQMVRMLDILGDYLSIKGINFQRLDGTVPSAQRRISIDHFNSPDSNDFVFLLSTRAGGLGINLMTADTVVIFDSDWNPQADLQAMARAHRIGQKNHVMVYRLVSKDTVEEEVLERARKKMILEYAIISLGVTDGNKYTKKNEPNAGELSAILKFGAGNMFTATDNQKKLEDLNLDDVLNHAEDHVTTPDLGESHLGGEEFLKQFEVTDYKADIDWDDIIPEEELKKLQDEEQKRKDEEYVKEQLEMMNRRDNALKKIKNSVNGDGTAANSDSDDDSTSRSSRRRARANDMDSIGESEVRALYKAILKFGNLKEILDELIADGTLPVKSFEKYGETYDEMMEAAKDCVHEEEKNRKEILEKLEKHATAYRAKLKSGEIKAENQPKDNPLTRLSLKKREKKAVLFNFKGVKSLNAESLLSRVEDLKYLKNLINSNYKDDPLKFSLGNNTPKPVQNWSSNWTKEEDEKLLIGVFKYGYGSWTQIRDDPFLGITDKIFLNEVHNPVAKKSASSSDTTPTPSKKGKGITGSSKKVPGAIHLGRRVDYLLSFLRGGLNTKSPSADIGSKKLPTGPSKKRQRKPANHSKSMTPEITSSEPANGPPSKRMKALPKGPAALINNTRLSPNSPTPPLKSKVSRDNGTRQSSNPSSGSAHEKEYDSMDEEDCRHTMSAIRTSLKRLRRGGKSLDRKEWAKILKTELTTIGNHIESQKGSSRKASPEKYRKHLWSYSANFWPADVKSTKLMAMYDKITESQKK

[14] = biological target: T6, Methionyl-tRNA synthetase, putative (Leishmania donovani (strain BPK282A1)) (UniProt E9BF75); test: Leishmania donovani Methionine tRNA synthetase (LdMetRS):v7. Dose response assay; assay type: functional; design: conc 80 nM, time 150 minutes
T6 sequence (whole entry): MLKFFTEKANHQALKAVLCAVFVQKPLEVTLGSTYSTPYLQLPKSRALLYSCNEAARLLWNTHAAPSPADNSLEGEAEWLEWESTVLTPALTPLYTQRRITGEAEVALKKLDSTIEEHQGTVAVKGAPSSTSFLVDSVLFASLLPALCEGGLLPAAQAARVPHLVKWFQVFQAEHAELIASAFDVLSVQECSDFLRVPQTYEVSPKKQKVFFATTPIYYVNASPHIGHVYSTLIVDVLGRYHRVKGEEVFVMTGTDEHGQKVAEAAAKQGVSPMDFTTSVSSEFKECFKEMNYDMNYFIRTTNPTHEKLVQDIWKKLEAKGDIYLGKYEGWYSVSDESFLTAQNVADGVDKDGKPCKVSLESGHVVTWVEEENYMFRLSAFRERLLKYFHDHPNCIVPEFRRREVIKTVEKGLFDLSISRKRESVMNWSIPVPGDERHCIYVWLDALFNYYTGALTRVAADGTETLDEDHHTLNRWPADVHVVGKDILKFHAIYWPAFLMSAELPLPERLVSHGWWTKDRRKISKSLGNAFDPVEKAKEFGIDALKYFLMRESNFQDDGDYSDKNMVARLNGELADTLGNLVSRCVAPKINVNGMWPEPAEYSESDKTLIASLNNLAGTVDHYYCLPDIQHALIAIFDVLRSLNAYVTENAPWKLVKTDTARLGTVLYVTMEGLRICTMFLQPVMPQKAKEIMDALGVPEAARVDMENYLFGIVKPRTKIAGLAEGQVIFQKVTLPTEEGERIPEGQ

Protein translocase subunit SecA (Escherichia coli (strain K12)), sequence (P10408 whole entry): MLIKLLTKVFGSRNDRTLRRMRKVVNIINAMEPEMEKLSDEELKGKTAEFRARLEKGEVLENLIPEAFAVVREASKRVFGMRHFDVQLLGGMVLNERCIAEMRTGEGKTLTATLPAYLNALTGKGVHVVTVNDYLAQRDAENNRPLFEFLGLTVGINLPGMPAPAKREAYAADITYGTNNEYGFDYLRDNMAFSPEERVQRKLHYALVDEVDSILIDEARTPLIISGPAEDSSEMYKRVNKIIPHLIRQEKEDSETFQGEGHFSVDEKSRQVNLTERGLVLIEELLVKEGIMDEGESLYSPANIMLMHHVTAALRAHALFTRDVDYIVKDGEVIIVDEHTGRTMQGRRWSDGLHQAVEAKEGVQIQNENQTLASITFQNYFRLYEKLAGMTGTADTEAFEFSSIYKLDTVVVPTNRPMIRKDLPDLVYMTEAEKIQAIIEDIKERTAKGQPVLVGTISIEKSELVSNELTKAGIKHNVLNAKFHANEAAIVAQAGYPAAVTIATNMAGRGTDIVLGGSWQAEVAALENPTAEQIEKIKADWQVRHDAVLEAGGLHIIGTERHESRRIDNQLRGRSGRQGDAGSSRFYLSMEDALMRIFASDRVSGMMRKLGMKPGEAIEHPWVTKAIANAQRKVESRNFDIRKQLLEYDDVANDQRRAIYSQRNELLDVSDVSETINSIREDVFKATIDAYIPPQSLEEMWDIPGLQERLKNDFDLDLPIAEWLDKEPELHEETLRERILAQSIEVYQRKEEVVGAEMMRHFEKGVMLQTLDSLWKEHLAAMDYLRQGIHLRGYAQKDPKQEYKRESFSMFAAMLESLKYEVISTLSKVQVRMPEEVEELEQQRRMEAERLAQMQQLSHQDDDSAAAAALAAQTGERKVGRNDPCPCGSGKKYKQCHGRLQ

| SMILES | Percent Effect [1] | Percent Effect [2] | Percent Effect [3] | Percent Effect [4] | Percent Effect [5] | Percent Effect [6] | Percent Effect [7] | Percent Effect [8] | Percent Effect [9] | Percent Effect [10] | Percent Effect [11] | Percent Effect [12] | Percent Effect [13] | PXC50 ([14]; MAX_EFFECT 13.49809886) | PXC50 ([14]; MAX_EFFECT 17.06263499) |
| --- | --- | --- | --- | --- | --- | --- | --- | --- | --- | --- | --- | --- | --- | --- | --- |
| O=C1OCCC1N1CCN(C(=O)Cc2c[nH]c3ccccc23)CC1 (stereo not drawn) | -0.412% | 18.9% | 6.13% | -14.5% | -1.41% | 3.49% | -9.62% | 15.7% | 9.19% | 15.5% | 12.3% | 23.5% | -11.1% |  |  |
| Oc1cc(Cl)cc(Cl)c1 |  |  |  |  |  |  |  |  |  |  |  |  |  | < 3 | < 3 |
| CC(C)NC(=O)[C@H]1C[C@@H]2[C@@H](C1)OCCN2Cc1cccnc1 | 1.37% | -5.33% | 3.61% | 10.3% | 6.39% | -4.25% | -52.9% | 1.54% | 7.17% | -9.38% | 3.12% | 2.5% | -0.286% |  |  |

— ChEMBL document CHEMBL3988442, “University of Dundee, Small-Polar-MMV Screening Library” (2021)
